Screening data deposited in PubChem BioAssay by National Center for Advancing Translational Sciences (NCATS).
TCR activator = Activators of T cell receptors: qHTS campaign; primary human leukocytes, anti-CD3, IL-2 HTRF, 48 h; Potency, µM (doses to about 9.22 µM), for the others: top-dose activation of IL-2 secretion, actives largely listed as activators; 330,000 tested, under 10 active; AID 504894, 2011; active means well fitted activation curve with a large enough effect; inconclusive means small, poorly fitted or top-dose-only effect, or another doubt; inactive means no such curve, though single readings can be large or run the other way; further: % of control where 0% means no effect
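Primary human leukocytes receive a-CD3 beads and test compound and are incubated 48 hr. Secreted IL-2 is then assayed by HTRF, measuring 665nm acceptor emission after 320nm excitation of the europium donor.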
Pin1 inhibitor = qHTS Assay to Find Inhibitors of Pin1; Peptidyl-prolyl cis-trans isomerase NIMA-interacting 1 (Homo sapiens), Q13526; Pin1 FP peptide displacement, HiFluor488, 10 min; Potency, µM (highest dose often 115 µM), for the others: at the highest dose activity, negative = inhibition, hits mostly inhibitors; 0.009% of 390,000 active; active means well fitted inhibition curve with a large enough effect in the polarisation, with a control signal flat, not every such curve was filed as active; inconclusive means small, poorly fitted or top-dose-only effect, or effect the other way, or a change in a side signal; inactive means no such curve, though single readings can be large or run the other way; the % refers to the polarisation; further: potency means the concentration at half of the fitted maximal effect; on the % scale 0 is the no-effect control and ±100 the full control effect
gsp agonist = qHTS for Agonist of gsp, the Etiologic Mutation Responsible for Fibrous Dysplasia/McCune-Albright Syndrome: qHTS; AID 624287, 2012; Potency, µM (highest dose often 76.9 µM), without a hit: at the highest dose activation (cAMP increase), actives largely listed as activators; gsp mutant cells, cAMP HTRF, 30 min; 0.13% of 340,000 active; active means well fitted activation curve with a large enough effect; inconclusive means small, poorly fitted or top-dose-only effect, or another doubt; inactive means no such curve, though single readings can be large or run the other way; cell line not stated here;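 further: phosphodiesterase inhibitor Ro 20-1724 added with compounds to block cAMP breakdown; potency means the concentration at half of the fitted maximal effect; nearly all actives have a fitted effect of over 60% in size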
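Cells in DMEM/10% FBS with G418 were pretreated with compounds in DMSO plus […] (300 uM stock) for 30 min at 37C. cAMP was measured by HTRF (cAMP-d2 plus anti-cAMP antibody-K) after 30 min at room temperature.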
gsp antagonist = qHTS for Antagonists of gsp, the Etiologic Mutation Responsible for Fibrous Dysplasia/McCune-Albright Syndrome: qHTS | Potency, µM (titrated, usually from 76.9 µM), for inactives: at the top dose activity change, negative = inhibition, actives largely listed as inhibitors | 0.4% of 340,000 active | gsp-mutant cells, cAMP HTRF, 30 min; calls by dose curve; cell line not stated here;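 further: intracellular cAMP measured with PDE inhibitor Ro 20-1724 present during compound exposure; potency means the concentration at half of the fitted maximal effect; on the % scale 0 is the no-effect control and ±100 the full control effect; nearly all actives have a fitted effect of over 65% in size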
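HTRF cAMP measurement after 30 min RT detection following 30 min, 37C compound treatment alongside […] (added as 300 uM solution) in G418-selected cells seeded at 2000/well and grown 16–24 h.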
TSHR antag = Antagonists of the Thyroid Stimulating Hormone Receptor: HTS campaign | TSHR-expressing cells, TSH-stimulated cAMP HTRF, 2 h; hits give low values | activity change, negative = inhibition, % at 11.5 µM | 0.2% of 330,000 active;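 active means activity change below a set negative limit, meaning inhibition stronger than a set level, cut at about -70% in these data; inconclusive means activity change between two set negative limits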; further: on the % scale 0 is the no-effect control and ±100 the full control effect
Target sequence (P16473 whole entry, looked up): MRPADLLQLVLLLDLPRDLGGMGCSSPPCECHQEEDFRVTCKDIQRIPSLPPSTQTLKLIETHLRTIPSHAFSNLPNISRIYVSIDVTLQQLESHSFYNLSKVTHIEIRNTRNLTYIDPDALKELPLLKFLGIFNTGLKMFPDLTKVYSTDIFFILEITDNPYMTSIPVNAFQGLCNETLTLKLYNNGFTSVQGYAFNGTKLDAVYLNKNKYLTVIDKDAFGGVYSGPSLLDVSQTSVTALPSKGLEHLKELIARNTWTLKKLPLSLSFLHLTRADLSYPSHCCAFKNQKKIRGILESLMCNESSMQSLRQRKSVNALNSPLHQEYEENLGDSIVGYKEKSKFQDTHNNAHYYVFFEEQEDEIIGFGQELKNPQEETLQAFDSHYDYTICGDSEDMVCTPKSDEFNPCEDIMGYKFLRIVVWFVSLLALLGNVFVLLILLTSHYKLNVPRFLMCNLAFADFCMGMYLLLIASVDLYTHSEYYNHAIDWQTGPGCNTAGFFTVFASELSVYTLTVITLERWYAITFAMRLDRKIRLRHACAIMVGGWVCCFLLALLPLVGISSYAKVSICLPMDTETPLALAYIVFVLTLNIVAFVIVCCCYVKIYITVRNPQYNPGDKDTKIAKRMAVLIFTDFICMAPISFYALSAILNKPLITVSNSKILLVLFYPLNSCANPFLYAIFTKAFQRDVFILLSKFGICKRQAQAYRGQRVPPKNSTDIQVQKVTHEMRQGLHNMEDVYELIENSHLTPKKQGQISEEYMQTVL
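TSHR-expressing cells, 200/well, pre-treated with compound, then stimulated with EC80 TSH (4nM final) for 2 hours at 37 deg C. cAMP measured by competitive HTRF: anti-cAMP cryptate antibody in lysis buffer plus cAMP-d2, read after 30 minutes at room temperature.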
Numbers without * were called inactive; u = inconclusive; x = no result shown; ! = a repeat was not active; [ ] = another dose, or the depositor's remark. In the library only some 0.63% were active in any assay of this set; here they are far more common.

SMILES	TCR activator	Pin1 inhibitor	gsp agonist	gsp antagonist	TSHR antag
Cc1nc(-c2ccccc2)[nH]c(=O)c1Oc1ccc(Cl)cc1Cl	6%	0%	0%	-10%	-10
CC(C)(C)NC(=O)C(c1ccc(O)cc1)N(Cc1ccccc1)C(=O)CCC(=O)Nc1nccs1 (centres undefined)	-6%	0%	-3%	7%	-98*
O=C(/C=C/c1ccccc1)OCC(=O)c1c[nH]c2ccccc12	6%	-10%	0%	-15%	-3
COCCCNC(=O)CSc1nc2c(sc3ccccc32)c(=O)n1CCc1ccc(OC)c(OC)c1	x	2%	x	x	x
O=C(CCN1C(=O)/C(=C/c2cccs2)SC1=S)Nc1cccc(O)c1	11%	7%	-39%	40µM*	-12
COc1ccc2cc(C(=O)C3CCCN(C(=O)CCc4ccccn4)C3)ccc2c1 (centres undefined)	3%	17%	-12%[15.4 µM]	4.5µM*	-1
COc1ccc(-n2nnnc2SCC(=O)NC2CCCC2)cc1OC	12%	7%	-15%	4%	-92*
Cc1nsc(N)c1C(=O)O	1%	-5%	12%	9%	-8
O=C(NCc1cccnc1)Nc1ccc(Cl)cc1	1%	-3%	29%	11µM*	-8
CNC(=O)N/N=C(\N)c1ccccn1	-1%	-1%	21%	-4%	14
CCCCN(C(=O)NC(=O)Nc1cc(C)ccc1C)S(C)(=O)=O	x	5%	-8%	5%	13
N#C/C(=N\Nc1cccc(C(F)(F)F)c1)C(=O)c1csc(-c2cccnc2)n1	-1%	u	-11%	25µM*	-38
CC(NC(=O)COC(=O)/C=C/c1cccc(F)c1)c1ccccc1 (centres undefined)	-7%	-3%	14%[15.4 µM]	-7%	x
CCn1c(SCC(=O)Nc2sccc2C(N)=O)nnc1C1CC1	2%	u	5%	50µM*	7
O=C(Cn1ncc(Cl)c(Cl)c1=O)N1CCN(S(=O)(=O)c2ccc3ccccc3c2)CC1	5%[46.1 µM]	7%	9%	16%	-79*
CCCS(=O)(=O)N1CCC(C(=O)N2CCN(C(=O)OCC)CC2)CC1	5%	-4%	-6%	9%	-6
O=C(O)CCSc1nc2ccccc2n1Cc1ccccc1	-12%	-7%	3%	-28%	-117*
O=C(CCCN1C(=O)/C(=C/c2ccccc2Cl)SC1=S)Nc1cccnc1	-1%	22%	u	-31%	-72*
Nc1nc2nc[nH]c2c(=O)[nH]1	-3%	-8%	x	-2%	-71*
Cc1ccc2c(c1)C1C=CCC1C(C(=O)NCCCN1CCOCC1)N2 (centres undefined)	0%	-2%	x	2%	x
Cn1c(=O)c2[nH]c(COc3ccccc3)nc2n(C)c1=O	-11%	u	3.2µM*	3%	x
Cc1ccc(C(=O)N2CCN(c3ccccc3)CC2)cc1S(=O)(=O)N1CCCC1	-2%	12%	-40%	32µM*	7
CCn1cc(CN2CCN(CCc3ccccc3)C(CCO)C2)c(C)n1 (centres undefined)	2%	5%	1%[15.4 µM]	17%	0
Cc1ccc2cc(/C=C(\C#N)C(N)=O)c(N3CCCCC3)nc2c1	6%[46.1 µM]	u	u	-14%	-3
Cc1ccc(NC2=C(NC(=O)c3ccccc3)C(=O)c3ccccc3C2=O)cc1Cl	-1%[46.1 µM]	-4%	-5%	-40%	-5
SMILES	TCR activator	Pin1 inhibitor	gsp agonist	gsp antagonist	TSHR antag
COc1ccc(CCNC(=O)c2ccc(-c3ccc([N+](=O)[O-])cc3Cl)o2)cc1OC	4%[46.1 µM]	-2%	-36%	32µM*	-44
Cc1cc(N2C(=O)C(O)=C(C(=O)c3cc4ccccc4o3)C2c2cccc(Br)c2)no1 (centres undefined)	10%	0%	6.3µM*	2%	-22
CCN(CC)c1ccc2nc3ccccc3[n+](CC)c2c1	53%	-4%	9%	u	-140*
Cc1nn(C)c(C)c1CN(C)S(=O)(=O)c1ccc2ccccc2c1	-3%[46.1 µM]	-4%	9%	14µM*	-42
COc1cccc(-c2noc(C3CCCN(C(=O)c4ccccc4OC)C3)n2)c1 (centres undefined)	4%	1%	0%	35µM*	54
CN1CCc2cc(NC(=O)Nc3cccnc3)ccc21	x	x	x	x	-12
Cc1ccc2[nH]nc(C(=O)N3CCCC(C(=O)c4ccc(Cl)cc4)C3)c2c1 (centres undefined)	-2%	-6%	-13%[15.4 µM]	14µM*	-13
CCc1ccc(Nc2ncnc3nc[nH]c23)cc1	-3%	-15%	50%	7%	-5
O=S(=O)(c1ccccc1)[C@@]1(c2ccc(Br)cc2)C[C@@H]2ON=C(c3ccccc3)[C@@H]2C1	3%	18%	x	11µM*	32
COc1ccccc1NC(=S)NC(NC(C)=O)C(Cl)(Cl)Cl (centres undefined)	3%	1%	5%	7%	5
CC(=O)N1c2ccc(S(=O)(=O)NCCC(=O)Nc3cccc(Cl)c3)cc2CC1C (centres undefined)	3%	2%	u	-6%	-126*
CCCn1cc(S(=O)(=O)c2ccc(CC)cc2)c(=O)c2ccccc21	x	-5%	x	x	x
Cc1cc(C)c(S(=O)(=O)/N=C2/C=C(Sc3ncn[nH]3)C(=O)c3ccccc32)cc1C	-6%[46.1 µM]	38µM*	10%	u	-3
COCCn1c(=O)[nH]c2cc(C(=O)NCCc3ccc(OC)c(OC)c3)ccc2c1=O	-9%	-6%	-16%	-10%	1
O=C(O)c1cccc2c1C(=O)c1cc([N+](=O)[O-])ccc1-2	4%	0%	u	-9%	x
CCOC(=O)C1CCCN(C(=O)c2cccc(N3C(=O)c4ccccc4C3=O)c2)C1 (centres undefined)	x	-2%	19%	-4%	2
CCOC(=O)c1c(NC(=O)C2CC(Cl)=CCC2C(=O)O)sc2c1CC(C)(C)OC2 (centres undefined)	5%	2%	23%[15.4 µM]	14µM*	4
CCN(Cc1ccc2c(c1)OCO2)C(=O)CSc1ncnc2sccc12	-3%	17%	0%	11%	7
CCOC(=O)c1ccc2c(c1)n(CC)c(/C=C/N(C)c1ccccc1)[n+]2CC	-4%[46.1 µM]	-12%	26%	7%	-13
